# Screens: PubChem BioAssay, National Center for Advancing Translational Sciences (NCATS)
# JMJD2A Tudor inh – blocks the human JMJD2A Tudor domain; actives 4.4% (n = 390,000); AlphaScreen JMJD2A-Tudor / H3K4me3 peptide binding; Potency, µM (doses to about 114 µM), for inactives: top-dose activity change, negative = inhibition, usual class: inhibitors; further: potency means the concentration at half of the fitted maximal effect; on the % scale 0 is the no-effect control and ±100 the full control effect; nearly all actives have a fitted effect of over 50% in size
# PI5P4K alpha inh – blocks human PI5P4K alpha kinase activity | P48426 | PI5P4Kalpha enzyme, ADP-Glo luminescence, 60 min; active compounds read low | max response, % | actives 1.2% (n = 330,000) | AID 652105; active means max response of -50% or lower; inconclusive means between -30% and -50%; inactive means -30% or higher; further: value at the top dose of about 77 µM; on the % scale 0 is the no-effect control and ±100 the full control effect
# Target sequence (P48426 whole entry, looked up): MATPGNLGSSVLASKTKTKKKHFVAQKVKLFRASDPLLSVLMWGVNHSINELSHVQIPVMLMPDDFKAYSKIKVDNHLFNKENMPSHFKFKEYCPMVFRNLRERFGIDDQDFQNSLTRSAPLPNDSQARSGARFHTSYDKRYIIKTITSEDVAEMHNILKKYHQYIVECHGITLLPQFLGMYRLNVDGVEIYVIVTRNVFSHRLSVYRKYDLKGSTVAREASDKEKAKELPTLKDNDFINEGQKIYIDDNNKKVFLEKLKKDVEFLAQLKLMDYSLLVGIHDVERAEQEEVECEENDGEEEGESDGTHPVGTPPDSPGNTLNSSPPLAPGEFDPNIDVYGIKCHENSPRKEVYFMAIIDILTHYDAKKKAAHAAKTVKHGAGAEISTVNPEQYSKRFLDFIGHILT
#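 ADP-Glo luminescence end-point after a 60 min room-temperature kinase reaction. PI5P4Kalpha and substrate in HEPES pH 7.4 buffer with EGTA, 0.1% CHAPS and 5% DMSO; ATP at 5 microM final.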
# L3MBTL1 block – L3MBTL1 (human) inhibition | Q9Y468 | AlphaScreen L3MBTL1–H3K9me1 peptide binding | Potency, µM (top dose mostly 57.1 µM), for the others: at the highest dose activity, negative = inhibition, most hits filed as inhibitors | actives 0.66% (n = 230,000) | AID 485360; further: potency means the concentration at half of the fitted maximal effect; on the % scale 0 is the no-effect control and ±100 the full control effect; nearly all actives have a fitted effect of over 60% in size
#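 AlphaScreen assay: L3MBTL1 (50 nM final) was preincubated 30 min at room temperature with biotinylated H3(1-15)K9me1 peptide (75 nM final), then 30 min with library compounds; streptavidin donor and nickel chelate acceptor beads (10 ug/mL final) added, 30 min dark.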
# KDM4E inh – inhibitors of human JMJD2E histone demethylase | JMJD2E catalytic domain, FDH-coupled NADH fluorescence (FDH is formaldehyde dehydrogenase) | actives 1.6% (n = 230,000) | AID 2147 | B2RXH2 | Potency, µM (top dose mostly 57.1 µM), for inactives: at the highest dose activity change, negative = inhibition, most hits filed as inhibitors; active means well fitted inhibition curve with a large enough effect, not every such curve was filed as active; inconclusive means small, poorly fitted or top-dose-only effect, or another doubt; inactive means no such curve, though single readings can be large or run the other way;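 further: potency means the concentration at half of the fitted maximal effect; 0% = wells with enzyme and -100% = buffer wells without enzyme; nearly all actives have a fitted effect of over 50% in size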
# Target sequence (B2RXH2 1-337 limits assumed): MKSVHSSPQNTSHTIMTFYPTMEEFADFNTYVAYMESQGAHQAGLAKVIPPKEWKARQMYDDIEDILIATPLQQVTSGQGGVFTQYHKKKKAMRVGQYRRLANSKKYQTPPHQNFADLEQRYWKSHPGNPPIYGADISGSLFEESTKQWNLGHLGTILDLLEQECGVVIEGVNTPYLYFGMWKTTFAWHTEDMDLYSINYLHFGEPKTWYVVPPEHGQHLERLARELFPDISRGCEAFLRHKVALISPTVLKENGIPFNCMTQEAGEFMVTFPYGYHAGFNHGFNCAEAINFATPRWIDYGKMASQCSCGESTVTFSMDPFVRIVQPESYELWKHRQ
# HP1b binding inh – blocks HP1-beta chromodomain binding to methylated histone tails | AID 540317 | AlphaScreen HP1-beta / biotin-H3K9me3 peptide binding | Potency, µM (series often up to 114 µM), without a hit: top-dose activity change, negative = inhibition, actives largely listed as inhibitors | actives 0.56% (n = 390,000); further: potency means the concentration at half of the fitted maximal effect; nearly all actives have a fitted effect of over 70% in size
#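 HP1-beta protein (50 nM final) preincubated 30 min at room temperature with biotinylated H3(1-18)K9me3 peptide (50 nM) in PBS pH 7.4, 0.01% Tween-20, then compound added for 30 min. AlphaScreen streptavidin donor/nickel chelate acceptor beads (10 ug/mL final), 30 min dark, luminescence read.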
# BAZ2B block – BAZ2B (human) inhibition | Q9UIF8 | AlphaScreen BAZ2B-H3K14Ac peptide displacement | Potency, µM (top dose mostly 114 µM), without a hit: at the top dose activity change, negative = inhibition, most hits filed as inhibitors | actives 4.4% (n = 360,000); further: potency means the concentration at half of the fitted maximal effect; on the % scale 0 is the no-effect control and ±100 the full control effect; nearly all actives have a fitted effect of over 60% in size
#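 Multi-concentration screen (max 110 uM) measuring displacement of acetylated histone H3 peptide from BAZ2B by AlphaScreen, using 50 nM protein, 50 nM peptide and 10 ug/mL streptavidin donor plus Ni-chelate acceptor beads.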
# Starred values were filed as active, the others as inactive; ? = inconclusive; nt = not tested or not shown; [ ] = another dose, or the depositor's remark. An excerpt weighted towards active compounds, which were near 5.7% of everything screened. Unless noted, the call rests on the fitted dose curve; in most records, active means well fitted inhibition curve with a large enough effect; inconclusive means small, poorly fitted or top-dose-only effect; inactive means no such curve, though single readings can be large or run the other way.
SMILES,JMJD2A Tudor inh,PI5P4K alpha inh,L3MBTL1 block,KDM4E inh,HP1b binding inh,BAZ2B block
CN(C)CCn1nnnc1SCC1=C(C(=O)O)N2C(=O)[C@@H](NC(=O)Cc3csc(N)n3)[C@@H]2SC1,nt,nt,nt,-10.4%[25.5 µM],nt,nt
COc1cccc(/C(O)=C/c2nc3ccc(C(=O)NCCc4ccc(Cl)cc4)cc3[nH]c2=O)c1,-7.4%,-92.9*,4.5%,?,17.9%,4.3%
NCCCN(Cc1ccc(Cl)cc1)c1ccc(Br)cn1,-15.0%,nt,nt,nt,19.9%,nt
CCOC(=O)Cc1csc(NC(=O)NC2(C(F)(F)F)Oc3cc(Cl)c(Cl)cc3O2)n1,?,-5.6,nt,28.2µM*,3.5%,?
COc1ccc(N2Cc3cccc(C(=O)Nc4cccc(F)c4)c3C2=O)cc1,20µM*,nt,nt,nt,-26.3%,nt
COCc1c(C(=O)N2CCN(c3ccccc3C)CC2)oc2ccccc12,-16.5%,1.3,12.0%,nt,75.8%,nt
C/C(=N\Nc1nncc2ccccc12)c1ccc(C(C)(C)C)cc1,-7.3%,29.5,nt,nt,-0.2%,56.2µM*
COc1ccc(S(=O)(=O)NCc2cccnc2)cc1NC(=O)c1ccccc1C,-31.0%,-72.9*,nt,nt,5.8%[57 µM],nt
O=c1[nH][nH]c2cc(=O)n(-c3ccc(Cl)cc3)nc12,?,-26.6,?,-6.9%,-12.5%,50.1µM*
O=C(CSc1cccc2cccnc12)Nc1cccc(S(=O)(=O)N2CCOCC2)c1,-15.2%,8.2,3.9%,?,28.2%,-8.7%
COc1ccc([C@]23Cc4cc(C#N)ccc4[C@H](O2)c2c(cc(C)n(Cc4ccccc4)c2=O)O3)cc1,nt,nt,nt,nt,nt,-0.8%[22.9 µM]
COc1ccc(C2c3c(n(CCc4ccccc4)cnc3=N)Oc3ccc4ccccc4c32)cc1OC (configuration not stated),56.2µM*,nt,nt,nt,nt,nt
COc1ccc(C2C3=C(CC(C)(C)CC3=O)Oc3ncn(CC(C)C)c(=N)c32)cc1 (configuration not stated),-11.1%,-3.3,-8.8%,1.1%,32.2%,-36.4%[57.1 µM]
CC(=O)Nc1ccc(CN2CCc3c([nH]c4ccccc34)C2c2ccccn2)cc1 (configuration not stated),?,1.5,-27.4%,25.1µM*,-8.6%,?
CCCCNCCOCCOc1ccccc1-c1ccccc1,1.41µM*,2.2,8.6%,?,?,?
CN1c2ccccc2N(C)C1(C)c1cccc2ccccc12,44.7µM*,-24.7,-0.6%,?,?,?
Cc1c(Cl)cccc1NC(=O)Cn1cc(C(=O)C2CCCCC2)c2ccccc21,-0.7%,nt,nt,nt,22.5%,-1.1%
O=C(COc1ccc(Cl)cc1Cl)NCC1(N2CCOCC2)CCCCC1,4.1%,-2.4,-1.6%,nt,24.3%,nt
CNC(=O)C1(C(F)(F)F)C/C(=C\Cc2ccccc2)CCCO1 (configuration not stated),-9.7%,nt,nt,nt,34.7%,nt
COCCN1C(=O)C(=O)/C(=C(/O)c2ccc(S(=O)(=O)N3CCCCC3)cc2)C1c1ccc(OC)cc1 (configuration not stated),-30.4%,0.7,nt,nt,47.8%,-3.9%[57.1 µM]
Cc1ccc(C(=O)NC(=S)NNC(=O)CCN2CCOCC2)cc1,-18.6%,8.9,-10.2%,4.3%,52.1%,56.2µM*
CNC(=S)Nc1sc2c(c1C(=O)OC)CCC2,89.1µM*,2.0,8.1%,?,5.4%,3.8%
CCCn1c(=N)n(CC(=O)c2ccc(Cl)cc2)c2ccccc21,0.7%,-6.6,-0.8%,nt,52.2%,2.6%
Cc1nn(C)c(C)c1NS(=O)(=O)c1c(C)n[nH]c1C,-11.2%,1.1,3.7%,nt,41.5%,nt
COc1cccc(C2C(C(=O)Nc3ccc(Cl)cc3)=C(C)Nc3c(C(=O)Nc4ccccc4)cnn32)c1OC (configuration not stated),-28.3%,nt,nt,nt,33.0%,11.6%
SMILES,JMJD2A Tudor inh,PI5P4K alpha inh,L3MBTL1 block,KDM4E inh,HP1b binding inh,BAZ2B block
COc1ccc(-c2c(C3C4C=CCC(C)C4C(=O)N3Cc3ccccc3)ccc3ccccc23)cc1 (configuration not stated),-31.7%,nt,nt,nt,4.8%,nt
Nc1ccc2c(c1)ncn2CCCn1cnc2cc(N)ccc21,44.7µM*,nt,-1.6%,7.2%,21.8%,79.4µM*
Cc1ccc(NC(=O)Cn2c(=O)n(Cc3ccco3)c(=O)c3sc4ccccc4c32)cc1C,-15.9%,nt,nt,nt,57.8%,10.4%
COc1cccc2c1C(=O)c1c(O)c3c(c(O)c1C2=O)C[C@@](O)(C(=O)CO)C[C@@H]3O[C@H]1C[C@H](N)[C@H](O)[C@H](C)O1,-12.9%,0.5,-13.9%,?,16.0%,35.5µM*
COc1ccccc1CNC1CCN(Cc2ccccc2)CC1,-9.0%,4.3,5.8%,nt,34.2%,2.8%
COc1ccccc1CNC(=O)CSc1ccc(-c2ccncc2)nn1,-1.7%,4.4,nt,6.0%,40.6%,1.3%
N#Cc1ccccc1OC1=NS(=O)(=O)c2ccccc21,-18.4%,nt,nt,nt,nt,nt
COc1ccc(-n2nc3c(N4CCC(C(=O)N5CCCCCC5)CC4)nnc(C)c3c2C)cc1,-9.6%,-4.1,nt,nt,10.8%,-21.6%
CCOC(=O)c1c(NC(=O)CSc2nnnn2-c2ccc(OC)cc2)sc(C)c1C,50.1µM*,nt,nt,-2.4%,?,-35.2%
COc1ccc(/C(N)=N/OC(=O)c2ccco2)cc1,20.6%,-4.6,51.0%,-1.9%,50.6%,6.7%
O=C(Nc1ccccc1)c1ccc(CSc2ncccn2)cc1,-5.5%,1.0,-3.4%,0.8%,15.0%,44.7µM*
CCOc1ccccc1/C=N/NC(=O)c1cccc(S(=O)(=O)N(CC)CC)c1,-10.3%,1.5,-1.0%,?,18.9%,-16.4%
COc1ccc(/C=C2\SC(=S)N(NS(=O)(=O)c3ccc(C)cc3)C2=O)c(OC)c1,56.2µM*,-75.5*,nt,nt,-19.1%[57 µM],?
CC1=NNC(=O)c2ccccc2O1,5.01µM*,3.1,-2.0%,?,26.5%,50.1µM*
CCc1cnc2c(c1SCC(=O)NCc1ccccc1)c(=O)n(C)c(=O)n2C,-4.9%,nt,nt,nt,34.9%,0.0%
COc1cccc(C2C(C#N)=C(NC(=O)CCc3ccccc3)Oc3ccc4ccccc4c32)c1 (configuration not stated),-24.0%,nt,nt,nt,nt,nt
CCn1c(-c2ccc3[nH]c(C)c(C)c3c2)n[nH]c1=S,22.4µM*,nt,-11.8%,?,-26.4%,?
Nc1c(S(=O)(=O)O)cc(NC(=O)c2ccccc2)c2c1C(=O)c1ccccc1C2=O,2.51µM*,-77.3*,nt,nt,?,3.55µM*
CN1/C(=C\C=C2/C(=O)Oc3ccccc3C2=O)C(C)(C)c2ccccc21,3.4%,-3.8,-11.4%,1.4%,-1.3%,?
COC(=O)CCC(=O)OC1(C)C(=O)C2=CN(Cc3ccc(OC)cc3)C(c3ccc(OC)cc3)=CC2=C(Br)C1=O (configuration not stated),50.1µM*,-12.6,nt,-23.4%[11.4 µM],?,nt
CC(Oc1ccc(Cl)cc1Cl)C(=O)Nc1ccc(O)cc1 (configuration not stated),-4.5%[11.4 µM],13.6,-17.9%,?,23.3%,50.1µM*
COC(=O)c1ccc(/C=C2/SC(=S)N(CCCC(=O)Nc3ccccn3)C2=O)cc1,-14.2%,1.3,-20.4%,13.0%,?,-29.2%
CCOc1ccc(S(=O)(=O)NCCC(=O)NC2CCN(Cc3ccccc3)CC2)cc1,-10.3%,-1.1,-1.1%,nt,17.9%,9.1%
CCn1c(NCc2ccccn2)nc2ccccc21,-5.6%,2.4,-2.7%,-0.5%,30.0%,56.2µM*
